Records with an inconclusive call do not appear. Where a call stands in place of a potency, no number is given. Values without a mark were called inactive. Activity calls are given as the source filed them. The call rests on the fitted dose curve.

Muscarinic acetylcholine receptor M1 (Homo sapiens), sequence (P11229 whole entry, looked up): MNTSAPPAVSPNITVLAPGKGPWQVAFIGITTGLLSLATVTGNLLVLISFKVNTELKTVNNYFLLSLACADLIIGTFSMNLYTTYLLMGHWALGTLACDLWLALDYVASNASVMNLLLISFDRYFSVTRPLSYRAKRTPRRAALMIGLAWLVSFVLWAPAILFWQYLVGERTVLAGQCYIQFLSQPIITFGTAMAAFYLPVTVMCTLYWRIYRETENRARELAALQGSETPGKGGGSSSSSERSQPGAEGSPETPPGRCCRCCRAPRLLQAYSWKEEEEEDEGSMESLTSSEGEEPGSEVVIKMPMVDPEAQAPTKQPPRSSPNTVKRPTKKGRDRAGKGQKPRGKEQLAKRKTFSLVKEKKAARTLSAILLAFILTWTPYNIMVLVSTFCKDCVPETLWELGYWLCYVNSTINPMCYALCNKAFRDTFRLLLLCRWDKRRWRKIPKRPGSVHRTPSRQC
5-hydroxytryptamine receptor 2A (Homo sapiens), sequence (P28223 whole entry, looked up): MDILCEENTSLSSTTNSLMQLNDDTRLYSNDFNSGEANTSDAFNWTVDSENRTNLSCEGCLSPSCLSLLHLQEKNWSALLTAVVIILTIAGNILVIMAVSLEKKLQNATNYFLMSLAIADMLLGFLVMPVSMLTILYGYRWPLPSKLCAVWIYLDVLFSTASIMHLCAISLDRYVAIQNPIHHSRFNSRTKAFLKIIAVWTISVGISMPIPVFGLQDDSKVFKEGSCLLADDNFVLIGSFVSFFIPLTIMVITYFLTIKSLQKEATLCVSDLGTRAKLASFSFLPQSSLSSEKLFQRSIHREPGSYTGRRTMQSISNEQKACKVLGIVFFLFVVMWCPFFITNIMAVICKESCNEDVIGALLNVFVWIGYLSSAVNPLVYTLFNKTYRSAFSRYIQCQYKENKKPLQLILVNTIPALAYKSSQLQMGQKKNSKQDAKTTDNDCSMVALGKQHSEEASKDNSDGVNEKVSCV

The target in one assay is 5-hydroxytryptamine receptor 2A (Homo sapiens) (UniProt P28223). Put plainly: 5-hydroxytryptamine receptor 2A (HTR2A) small molecule agonists, cell-based qHTS assay (AID 1963587). Further: nearly all actives have a fitted effect of over 30% in size. Particulars: HTR2A-CHO cells, calcium flux fluorescence, agonist mode; series mostly up to 76.8 µM. In short, it runs like this:
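HTR2A-CHO cells, plated 18 h at 37 C/5% CO2, dye-loaded 1 h at 37 C; compounds in DMSO added by pin tool (agonist mode). Intracellular calcium flux read as kinetic fluorescence on FDSS over 2 min at 1 s intervals.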
Take `NNS(=O)(=O)c1ccc(Oc2ccc(S(=O)(=O)NN)cc2)cc1`: the Potency result is “inactive”.

Regarding `O=C(O)CONC(=O)c1ccccc1`, the Potency result was “inactive”.

As to `OCC1CC2CC1C1CCC(CO)C21` (stereo unspecified), the Potency entry is “inactive”.

Turning to `O=C1CCC(=O)N1`, the Potency entry was “inactive”.

In the case of `CCC(=O)OC/C=C(\C)CCC=C(C)C`, the Potency entry is “inactive”.

Consider `CC(O)CNCC(C)O` (stereo unspecified), for which the Potency result is “inactive”.

Take `OCc1ccccc1O`: the Potency entry was “inactive”.

In the case of `CCOC(=O)c1cccc(N)c1`, the Potency result is “inactive”.

Regarding `CNCCO`, the Potency entry is “inactive”.

Consider `N#CCN(CC#N)CCN(CC#N)CC#N`, for which the Potency result was “inactive”.

With `CCCOCCOCCOCCO`, the Potency entry was “inactive”.

The next assay concerns the target Muscarinic acetylcholine receptor M1 (Homo sapiens) (UniProt P11229). Put plainly: Cholinergic receptor muscarinic 1 (CHRM1) small molecule antagonists, cell-based qHTS assay (AID 1963588). Further: nearly all actives have a fitted effect of over 40% in size. Further: potency means the concentration at half of the fitted maximal effect. Particulars: CHRM1-CHO antagonist mode, calcium flux fluorescence; series mostly up to 61.5 µM. In a few lines:
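Compounds were tested at 15 concentrations in three independent runs. Dye-loaded CHRM1-CHO cells were exposed 5 min at room temperature before stimulation by acetylcholine added at 50nM. Intracellular calcium was read kinetically on FDSS for 3 min.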
`O=Cc1cccc([N+](=O)[O-])c1`: the Potency entry is “inactive”.

Take `CC(COCCO)OCCO` (stereo unspecified): the Potency entry was “inactive”.

As for `NC(=O)N[C@@H](CCC(=O)O)C(=O)O`, the Potency entry was “inactive”.

With `COc1ccc2cc(C=O)ccc2c1`, the Potency result was “inactive”.

Regarding `CC(O)CCCCn1c(=O)c2c(ncn2C)n(C)c1=O` (stereo unspecified), the Potency result is “inactive”.

Turning to `NC(=O)CCCCC(N)=O`, the Potency entry was “inactive”.

`NCC1CCCC(CN)C1` (stereo unspecified): the Potency is 18.8 µM (active).

As for `CC(=O)CC(=O)Nc1ccc2[nH]c(=O)[nH]c2c1`, the Potency entry was “inactive”.

With `Oc1ccc(O)c2c(O)cccc12`, the Potency result was “inactive”.

For the compound `CCCOC(C)=O`, the Potency entry is “inactive”.

Consider `CCCCCCCCCCCC[N+](C)(C)CCCS(=O)(=O)[O-]`, for which the Potency is 33.8 µM (active).

As for `CC(C)=C1CC[C@@H](C)CC1=O`, the Potency result was “inactive”.

`O=C(O)c1ccc([N+](=O)[O-])cc1`: the Potency result was “inactive”.

On to `C=CCCCCCCCCC(=O)OCCCC`, for which the Potency result was “inactive”.

Consider `CC(=O)NCCO`, for which the Potency entry was “inactive”.

For `NNC(=O)c1cccc(C(=O)NN)c1`, the Potency entry was “inactive”.

In the case of `O=C(C(=O)c1ccco1)c1ccco1`, the Potency entry was “inactive”.

In the case of `COc1ccc(Cl)cc1C`, the Potency result is “inactive”.

Take `Nc1ncnc2c1ncn2Cc1c(F)cccc1Cl`: the Potency result is “inactive”.

For `NC(=S)Nc1cccc2ccccc12`, the activity, negative = inhibition was -5.9% [at 5.58 µM].
